Many of the other results were omitted from the sample, so hits are more common in it than they were.
FAK inh: FAK (human) kinase inhibition. biochemical FAK kinase activity assay. Q05397. actives 0.84% (n = 97,000). inhibition, %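 (tested at 7 µM)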; in the data active = inhibition above about 19%;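 note: 0% = DMSO and 100% = reference compound high control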
PTK2B oligo ant: Pyk2 (human) oligomerization antagonism; Q293 cells, Pyk2 FERM NanoBiT luminescence; active compounds read low; z-score (the deposit names both 25 µM and 10 µM); actives 0.83% (n = 99,000);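 active = Z-score of -3 or lower, scaled per plate to the spread of control and sample wells; inactive = z-score above -3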;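 note: negative z-score means lost luminescence so less FERM oligomerization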
hDAT+cocaine: changed human dopamine transporter uptake under cocaine IC80 | Q01959 | actives 1.3% (n = 110,000) | B-score at 10 µM | LLC-PK1 hDAT cells, [14C]-dopamine uptake with cocaine IC80; actives deviate in either direction;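 active = Z score or B-score, a plate-position-corrected score, falls beyond the plate's 99.7% confidence bounds, in either direction; inactive = both scores lie inside the 99.7% bounds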;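 note: scored against the spread of the other compound wells on the same plate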
Target sequence (Q01959 whole entry, looked up): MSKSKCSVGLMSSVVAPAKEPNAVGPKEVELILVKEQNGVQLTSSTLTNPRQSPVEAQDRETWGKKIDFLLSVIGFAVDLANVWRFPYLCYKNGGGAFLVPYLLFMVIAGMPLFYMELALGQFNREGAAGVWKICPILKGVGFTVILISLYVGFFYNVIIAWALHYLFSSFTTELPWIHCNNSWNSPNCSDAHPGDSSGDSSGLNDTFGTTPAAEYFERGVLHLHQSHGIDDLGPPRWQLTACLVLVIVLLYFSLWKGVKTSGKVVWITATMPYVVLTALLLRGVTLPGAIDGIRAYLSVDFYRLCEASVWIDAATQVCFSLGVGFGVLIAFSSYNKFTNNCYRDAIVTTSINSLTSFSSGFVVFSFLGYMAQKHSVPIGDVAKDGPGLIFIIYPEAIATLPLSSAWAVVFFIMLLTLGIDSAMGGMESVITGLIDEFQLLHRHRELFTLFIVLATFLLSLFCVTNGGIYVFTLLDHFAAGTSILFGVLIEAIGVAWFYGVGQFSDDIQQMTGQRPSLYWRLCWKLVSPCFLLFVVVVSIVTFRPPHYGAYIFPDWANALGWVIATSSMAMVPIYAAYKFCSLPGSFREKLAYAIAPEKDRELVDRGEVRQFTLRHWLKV
CD11b adhes enh: enhancers of human CD11b/CD18 binding to fibrinogen; P05107+P11215; K562 CD11b/CD18 adhesion to fibrinogen, ATPlite luminescence; activation, % at 10 µM; actives 0.07% (n = 93,000);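 active = 10 µM primary screen giving 50% or more activity, confirmed by 40% or more on retest at that dose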
D1 mod: D1 dopamine receptor (human) allosteric modulation | actives 5.9% (n = 58,000) | P21728 | HEK293 D1, CRE-luciferase, dopamine EC30 potentiation; actives deviate in either direction | B-score at 10 µM | AID 641;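 active = luminescence count or its row- and column-corrected plate score outside the 99.7% band of the plate's sample wells, on either side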
CD11b adhes inh: CD11b/CD18-fibrinogen binding inhibition; inhibition, % at 10 µM; AID 1497; P05107+P11215; actives 0.54% (n = 93,000); K562 CD11b/CD18 adhesion to fibrinogen, ATPlite luminescence; Mn2+ added to activate the integrin;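 active = primary inhibition of 50% or more at 10 µM, then 40% or more on retest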
Starred values were filed as active, the others as inactive; . = not tested or not shown; ! = not confirmed by another sample.

SMILES	FAK inh	PTK2B oligo ant	hDAT+cocaine	CD11b adhes enh	D1 mod	CD11b adhes inh
CCOC(=O)Cn1c(-c2cccnc2Cl)nc2cc(C)c(C)cc21	-3.3	-0.84	0.248	-5.3	.	-4.3
Cc1ccc(C(=O)N2CCN3C(=O)c4ccccc4C23c2ccc(Cl)cc2)cc1 (configuration not stated)	0.8	-1.37	-0.179	-2.6	.	0.2
O=C(c1ccco1)N1CCN(C(=O)c2cc(-c3ccccn3)nc3ccccc23)CC1	-3.4	1.11	-1.16	0.3	0.668	-1.2
Cc1ccc(C(N)=S)c(C)c1	-2.8	0	0.843	.	-1.19	.
COc1ccc(-n2c(SCC(=O)NCC3CCCO3)nc3ccccc32)cc1 (configuration not stated)	-0.1	0.12	1.13	-7.2	.	-30.5
CCOC(=O)c1cc(NC(=O)CSc2nnc(CN3CCOCC3)n2C)ccc1Cl	-0.5	0.04	-8.89*	.	.	.
O=C1NC(c2cccs2)Nc2sc3c(c21)CCCC3 (configuration not stated)	3.4	-0.72	2.8*	0.7	0.0436	7.7
O=C(c1cc(-c2ccc3c(c2)OCO3)on1)N1CCOCC1	-3.1	1.19	-0.774	4.2	-4.47*	-50.9
CC1=Nn2c(nnc2-c2n[nH]c3c2CCC3)SC1	13.5	-0.23	-8.04*	-2.6	-0.00956	-15.5
CC1CCN(C(=O)c2ccc3c(c2)OCCO3)CC1	2.4	-0.65	6.72*	-4.9	0.21	20.2
CC1(C)CC(=O)C2=C(C1)Nc1cc3c(cc1C2c1ccc(F)cc1)OCO3 (configuration not stated)	10.2	-0.13	-0.196	-1.7	.	8.2
COC(=O)c1ccc2c(=O)n(CCN3CCOCC3)c(SCC(=O)NC3CCCCC3)nc2c1	.	.	.	.	-0.0184	.
COc1ccccc1-c1nnc2sc(-c3ccc(N(C)C)cc3)nn12	.	-3.39*	.	15.1	7.47*	14.8
O=C1c2cccnc2C(Nc2ccc(S(=O)(=O)N3CCCCC3)cc2)N1Cc1ccccc1 (configuration not stated)	0.4	0	1.04	.	-1.45*	.
CCCCCOC(=O)CSc1n[nH]c(=O)[nH]c1=O	0.6	0	0.242	-1.5	.	-2.2
COc1ccc(C(=O)COC(=O)CCN2C(=O)C3C4CC(C(Br)C4Br)C3C2=O)cc1 (configuration not stated)	-1.2	-0.29	-2.26*	-0.5	.	-8.7
CCOc1ncccc1C(=O)NCc1ccc(OC)c(OC)c1	.	.	.	-4.2	.	11.1
COc1ccc(S(=O)(=O)N(n2c(C)nnc2-n2nc(C)cc2C)S(=O)(=O)c2ccc(OC)cc2)cc1	-5.9	0.87	-0.0195	.	.	.
CCCC(=O)N=C1SC2CS(=O)(=O)CC2N1c1ccc(C(C)=O)cc1 (configuration not stated)	2.6	0.64	0.188	1.2	-0.905	0.5
CC1CCc2nc(NC(=O)Cc3cccs3)sc2C1 (configuration not stated)	3.8	-0.48	0.314	2.3	-0.288	10.5
CC(C)n1cnc2c(Nc3ccc(C(=O)O)cc3)nc(Cl)nc21	.	.	-3.99*	.	.	.
CC(=O)c1cccc(NC(=O)Nc2ccc3c(c2)N(C)C(=O)CS3)c1	3.1	-3.28*	0.858	0.0	.	16.5
CC(C)c1ccc(-c2nnn(CCC(=O)O)n2)cc1	-4.2	2.91	-0.555	.	-3.59*	.
CCN1N=C(c2ccccc2)Cn2c1nc1ccccc12	0.5	0.96	0.136	-0.7	.	17.8
Cn1c(SCc2cccc3ccccc23)nnc1-c1ccco1	0.6	-0.71	2.73*	3.5	0.128	0.5
SMILES	FAK inh	PTK2B oligo ant	hDAT+cocaine	CD11b adhes enh	D1 mod	CD11b adhes inh
COc1ccccc1C(=O)NCC(=O)OCC(=O)c1ccc2c(c1)-c1ccccc1C2	.	.	.	-0.9	.	-5.0
Cn1c(=O)c2c(SCc3cccc(C(F)(F)F)c3)nc(-c3ccco3)nc2n(C)c1=O	4.7	0.6	-0.0101	1.7	-0.24	6.4
CCOc1ccc(S(=O)(=O)NCc2ccco2)c2ccccc12	-1.2	-0.12	-0.0134	-2.3	0.931	-4.1
Cc1c(N=Cc2ccco2)c(=O)n(-c2ccccc2)n1C	.	0.25	0.309	-1.9	-0.3	11.7
Cc1cc(C(=O)NCCC2=CCCCC2)c(C)o1	0.6	0.17	0.171	-0.8	-6.61*	0.0
Cc1noc(C)c1S(=O)(=O)NCC(=O)O	-11.8	0.35	2.27*	0.0	0.503	-1.9
CC(=O)C1=C(C)Nc2ncnn2C1c1ccccc1OCc1ccccc1 (configuration not stated)	-3.5	-3.08*	0.00375	-4.0	-0.145	-4.9
Cc1nc2c(C(=O)NCCC(C)C)c[nH]n2c(=O)c1Cc1ccccc1F	-2.6	-1.8	0.00281	-9.4	.	80.8*
COc1ccc(Nc2nc(N3CCCC3)c3ccccc3n2)cc1	.	-2.66	0.605	-8.8	-6.93*	99.4
CCOC(=O)c1ccc(NC(=S)NCCCN2CCCCC2)cc1	0.0	0.72	2.05	.	.	.
CCn1cc(C(=O)OCC(=O)Nc2c(C)n(C)n(-c3ccccc3)c2=O)c(=O)c2ccc(C)nc21	3.9	-0.15	1.29	-2.6	0.642	1.0
COC(=O)C(C(=O)OC)C(C)C(C(=O)OC)C(=O)OC	0.2	-0.62	-0.0148	0.4	.	-43.3
O=C(c1cc(-c2ccc(Cl)cc2Cl)on1)N1CCOCC1	1.3	0.3	0.541	-5.9	-4.56*	1.2
Cc1oc(-c2nc3ccccc3n2C)cc1C(=O)c1ccccc1	-1.5	-0.45	-0.0394	.	-3.77*	.
CC(/C=C1\SC(=S)N(CCCC(=O)Nc2ccc(C(=O)O)c(O)c2)C1=O)=C\c1ccccc1	.	.	.	85.7*	.	2.7
Cc1ccc(NC(=O)c2cc(Cl)nc3ccccc23)cc1	-0.9	-0.42	-2.46*	.	.	.
CCc1ccc(C2CC(c3ccc(C)cc3)Nc3nc(N)nn32)cc1 (configuration not stated)	.	.	-2.45*	-1.1	0.44	-12.2
CCOc1cc(-c2cc(-c3ccccc3)nc(N)c2C#N)ccc1O	2.6	-3.35*	-0.864	-3.4	.	-9.3
c1ccc(CN2CCN(c3ncnc4c3[nH]c3ccccc34)CC2)cc1	8.7	-2.64	2.87	.	-4.86*	.
CCCCn1c(SCc2nc3ccccc3s2)nc2ccccc2c1=O	.	.	.	1.5	.	-2.5
C=CCOC(=O)C1=C[C@H](c2ccc3c(c2)OCO3)C[C@H](OCCCCO)O1	.	.	2.02	.	.	.
Cc1noc(C)c1COC(=O)c1ccccc1Sc1ccccc1C#N	1.2	-1.08	-0.159	-2.1	0.0357	25.1
Cc1ccc(C)c(Cn2cnc3c(cnn3C(C)(C)C)c2=O)c1	0.9	-1.76	-0.028	-2.8	-2.58*	0.8
N#Cc1ccccc1Sc1ccccc1C(=O)OCc1nnc(-c2ccccc2)o1	-7.9	-3.69*	2.53*	-1.3	-0.598	-8.9
CCN(CC)S(=O)(=O)c1ccc(OC)c(NC(=O)C(Cc2ccccc2)N2C(=O)c3ccccc3C2=O)c1 (configuration not stated)	.	.	.	5.6	.	2.0

Source: PubChem BioAssay
